# Measured values reported in PubChem BioAssay AID1159606 (Sanford-Burnham Center for Chemical Genomics, 2016).
# The campaign covered roughly 360,000 compounds. About 7,300 (2%) were called active. This is one part of a sample in which actives are shown more often than they occur. Cut-off read from the data, not from the text of the source: active = inhibition above about 50%; inactive = the rest.
# Experiment: inhibitors of TWEAK-Fn14 signaling, primary screen, luciferase reporter cells, uHTS (AID 1159606)
# Conditions: TWEAK-stimulated Fn14 reporter cells, luciferase luminescence, 8 h; at 10 µM; hits give high values
row,SMILES,inhibition
1,COc1ccc(S(=O)(=O)N2CCCCC2)cc1NC(=O)c1cc([N+](=O)[O-])ccc1N1CCOCC1,0.95% (inactive)
2,CN(C)S(=O)(=O)c1ccc(Oc2ccc(S(=O)(=O)N(C)C)cc2)cc1,6.23% (inactive)
3,CCN1/C(=C\c2ccc3ccccc3[n+]2CC)Sc2cc(C)ccc21,57.2% (active)
4,CCOc1ccc(Cn2c(SCCCCC#N)nc3c2c(=O)n(C)c(=O)n3C)cc1OCC,-21.4% (inactive)
5,O=C(Nc1ccccc1Cl)O/N=C(/c1ccccc1)c1ccccn1,60.2% (active)
6,CCN1C(=O)/C(=C2\SC(N3CCCCC3)=NC2=O)c2ccccc21,-25.1% (inactive)
7,O=C(CNC(=O)OCc1ccccc1)Oc1cc2oc(=O)cc(-c3ccccc3)c2cc1Cl,66.8% (active)
8,O=C(c1ccc2c(c1)N(Cc1ccc(F)cc1)C(=O)CS2)N1CCOCC1,-16.2% (inactive)
9,CC(OC(=O)CNC(=O)c1ccc(Cl)c([N+](=O)[O-])c1)C(=O)NCc1ccco1 (stereo not drawn),-16.1% (inactive)
10,COC(=O)[C@]12CCCCC=C1N(Cc1cccc3ccccc13)C(=O)[C@H](CC(=O)N1CCOCC1)C2,-1.32% (inactive)
11,O=C(NCc1cccc(C(F)(F)F)c1)c1cccc(S(=O)(=O)N2CCN(Cc3ccccc3)CC2)c1,15.4% (inactive)
12,Clc1ccccc1Nc1nc(NCc2cccs2)nc2ccsc12,12.1% (inactive)
13,COC(=O)[C@]12CCCCC=C1N(Cc1ccc(Cl)cc1Cl)C(=O)[C@H](CC(=O)NCc1cccc3ccccc13)C2,5.94% (inactive)
14,CN(C(=O)Nc1ccc(Cl)cc1)n1cnc2ccccc2c1=O,1.4% (inactive)
15,CC(=O)C12CC(C)=C(C)CC1CC1C3CCC4=CC(=O)CCC4(C)C3CCC12C (stereo not drawn),-12.9% (inactive)
16,O=C(COC(=O)c1ccncc1)c1ccccc1,-3.5% (inactive)
17,CC(=O)Nc1ccc(S(=O)(=O)Nc2ccc(N3CCCCC3)cc2)cc1,84.7% (active)
18,O=C(Nc1nnc(C2CC2)s1)c1ccccn1,65.5% (active)
19,CC1(C(=O)O)CCN1C(=O)/C=C/c1ccccc1 (stereo not drawn),4.71% (inactive)
20,CNC(=O)c1c(NC(NC(=O)c2ccco2)C(=O)c2ccc(Cl)cc2)sc2c1CCCC2 (stereo not drawn),-9.64% (inactive)
21,Nc1ccc(S(=O)(=O)Nc2nccc(/C=C/c3ccc(Br)s3)n2)cc1,-5.92% (inactive)
22,Cc1ccc(Cc2c(-c3ccccc3)nc3ccc(Cl)cn23)cc1,-20.8% (inactive)

row,SMILES,inhibition
1,Nc1ccc(C(=O)N2CCN(S(=O)(=O)c3ccc(Cl)cc3)CC2)cc1[N+](=O)[O-],-5.64% (inactive)
2,CCCCCn1nnnc1-c1nc2cc3ccccc3cc2[nH]c1=O,-12.3% (inactive)
3,COc1ccc(NC(=O)CCCNC(=O)Cn2cnc3sc4c(c3c2=O)CCCC4)cc1OC,4.82% (inactive)
4,CC1CN(C(=O)CCC(=O)NCCCN2CCC(Cc3ccccc3)CC2)c2cc(Cl)ccc2O1 (stereo not drawn),-12.8% (inactive)
5,Cc1cccc(CN2CCC(CNC(=O)Nc3ccc(F)c(Cl)c3)CC2)c1,10.9% (inactive)
6,Cc1ccc(C(=O)/C=C/Nc2ccc(S(=O)(=O)Nc3onc(C)c3C)cc2)cc1,-32% (inactive)
7,C=CCN(C(=O)Nc1ccc2c(c1)nc(C)n2C)c1ccccc1,-7.06% (inactive)
8,Cc1ccc(NNC(=O)C2CCC2)cc1C,-5.21% (inactive)
9,CCCCn1nnnc1C1(C)CCC(=O)N1Cc1ccc(OC)c(OC)c1 (stereo not drawn),2.84% (inactive)
10,O=C(NCc1cccnc1)c1cc(C2CCCN(C(=O)C3CCCCC3)C2)on1 (stereo not drawn),-5.87% (inactive)
11,Cc1ccc(OCCCC(=O)Nc2ccc(N3CCOCC3)cc2)cc1,4.69% (inactive)
12,Cc1cccc(-n2ncc(Cl)c(Cl)c2=O)c1,94.7% (active)
13,CCC(C)Cn1c(O)cc2nn(-c3nc4ccccc4s3)c(=O)c-2c1C (stereo not drawn),61.6% (active)
14,Cc1n[nH]c(=O)c2c(NC(=O)COC(=O)c3ncc(Cl)c(Cl)c3Cl)oc(C)c12,-5.62% (inactive)
15,Cc1ccc2nc(SC(C)C(=O)NCc3ccco3)[nH]c2c1 (stereo not drawn),46% (inactive)
16,Nc1nnc(SCC(=O)Nc2ccc3nc(SCC(=O)Nc4ccccc4)sc3c2)s1,86.4% (active)
17,S=c1[nH]nc(-c2cccnc2)n1/N=C/C(Cl)=C\c1ccccc1,55.4% (active)
18,O=C(OC1CCOC1=O)c1cccc(S(=O)(=O)Nc2ccc(F)cc2)c1 (stereo not drawn),2.12% (inactive)
19,Nc1nc(-c2sc3nc4c(cc3c2N)CCCC4)nc(N2CCOCC2)n1,-10.3% (inactive)
20,CCCCCCN1CCN(C2CN(Cc3cn(Cc4ccc(F)cc4)nn3)S(=O)(=O)C2)CC1 (stereo not drawn),8.31% (inactive)
21,CC1(C)OC(=O)C2=C(C[C@@H](C3CC3)O[C@H]2CCc2cccc(Cl)c2)O1,-0.44% (inactive)
